Source: PubChem BioAssay (NCATS)
Results filed as inconclusive are left out. Entries that show only a call come without a potency. Calls of active or inactive are those of the source. Unless noted, calls follow the shape of the dose curve; as a rule, active = well fitted curve in the direction sought with a large enough effect; inconclusive = small, poorly fitted or top-dose-only effect, or another doubt; inactive = no such curve, though single readings can be large; an effect the other way counts as inactive or inconclusive.

Assays:
[1] = Nrf2 qHTS screen for inhibitors: Validation (AID 493153; active = well fitted inhibition curve with a large enough effect in the main read-out, with a control signal flat, not every such curve was filed as active; also: potency is read from the fitted curve at half-maximal effect); settings: Potency: luciferase luminescence; viability change: measured here: cytotoxicity max response
Procedure, shortened: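 A549 cells carrying ARE-firefly luciferase reporter, 5000 cells/well in 5% FBS OPTI-MEM, treated with compound over a concentration series for 18-24 h at 37 C. Luciferase luminescence gave Nrf2 activity; CellTiter-Fluor fluorescence gave viability.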

[2] = qHTS for Inhibitors of Cell Surface uPA Generation: Validation Assay (AID 493164)
Procedure, shortened: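 RAW 264.7 cells (4000/well) were plated overnight, then exposed for 18 h at 37 C, 5% CO2 to compounds in a 7-point 1:5 titration (2.45 nM–38.3 uM final). Intracellular ATP was read by ATP-Lite luminescence.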

[3] = target: Galactokinase (Homo sapiens) (UniProt P51570); test: qHTS Validation Assay for Inhibitors of Human Galactokinase (GALK) (AID 493189)
Chain of Galactokinase (Homo sapiens) (P51570 whole entry, looked up): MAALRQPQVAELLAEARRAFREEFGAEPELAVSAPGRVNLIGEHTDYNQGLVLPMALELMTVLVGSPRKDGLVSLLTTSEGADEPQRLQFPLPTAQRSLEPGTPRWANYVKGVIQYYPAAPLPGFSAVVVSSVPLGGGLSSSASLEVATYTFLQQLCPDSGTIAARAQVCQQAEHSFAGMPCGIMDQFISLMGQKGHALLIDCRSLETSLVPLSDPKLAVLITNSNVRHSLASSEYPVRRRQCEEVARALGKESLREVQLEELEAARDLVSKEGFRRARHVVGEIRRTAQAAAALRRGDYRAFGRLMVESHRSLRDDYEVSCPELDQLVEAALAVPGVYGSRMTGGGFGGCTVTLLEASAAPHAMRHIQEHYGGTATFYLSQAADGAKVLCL
Procedure, shortened: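 GALK (5 nM) with 35 uM ATP and 100 uM galactose in HEPES pH8.0, MgCl2, NaCl, DTT, BSA; 1 h at room temperature. Residual ATP read by Kinase-Glo Plus luminescence after 10 min.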

[4] = Validation screen for small molecules that induce DNA re-replication in SW480 colon adenocarcinoma cells (AID 504364)
Procedure, shortened: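 SW480 cells (250/well) exposed 48 h at 37 C, 5% CO2, then Hoechst-stained 40 min. Nuclear DNA content imaged by fluorescence scanning (405 nm excitation, 500-530 nm emission); re-replication scored as increased nuclei with elevated intensity.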

[5] = target: Peptidyl-prolyl cis-trans isomerase NIMA-interacting 1 (Homo sapiens) (UniProt Q13526); test: qHTS Validation Assay to Find Inhibitors of Pin1 (AID 504536; active = well fitted inhibition curve with a large enough effect in the polarisation, with a control signal flat, not every such curve was filed as active; the % refers to the polarisation; also: potency is read from the fitted curve at half-maximal effect)
Chain of Peptidyl-prolyl cis-trans isomerase NIMA-interacting 1 (Homo sapiens) (Q13526 whole entry, looked up): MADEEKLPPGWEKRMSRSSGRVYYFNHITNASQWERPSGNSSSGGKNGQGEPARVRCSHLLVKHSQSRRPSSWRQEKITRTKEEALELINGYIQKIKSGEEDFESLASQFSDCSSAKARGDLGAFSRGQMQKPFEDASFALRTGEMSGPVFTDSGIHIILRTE
Procedure, shortened: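 Fluorescence polarization competition: compounds (titration) displace HiFluor-488-labeled Pin1-1b peptide from Pin1 (0.3 uM final) in pH 7.5 HEPES buffer with DTT, 10 min at room temperature; %Activity normalized to no-enzyme wells, curves fitted.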

[6] = target: Phosphoglycerate kinase, glycosomal (Trypanosoma brucei brucei) (UniProt P07378); test: qHTS Validation Assay to Find Inhibitors of Phosphoglycerate Kinase (AID 504547)
Chain of Phosphoglycerate kinase, glycosomal (Trypanosoma brucei brucei) (P07378 whole entry, looked up): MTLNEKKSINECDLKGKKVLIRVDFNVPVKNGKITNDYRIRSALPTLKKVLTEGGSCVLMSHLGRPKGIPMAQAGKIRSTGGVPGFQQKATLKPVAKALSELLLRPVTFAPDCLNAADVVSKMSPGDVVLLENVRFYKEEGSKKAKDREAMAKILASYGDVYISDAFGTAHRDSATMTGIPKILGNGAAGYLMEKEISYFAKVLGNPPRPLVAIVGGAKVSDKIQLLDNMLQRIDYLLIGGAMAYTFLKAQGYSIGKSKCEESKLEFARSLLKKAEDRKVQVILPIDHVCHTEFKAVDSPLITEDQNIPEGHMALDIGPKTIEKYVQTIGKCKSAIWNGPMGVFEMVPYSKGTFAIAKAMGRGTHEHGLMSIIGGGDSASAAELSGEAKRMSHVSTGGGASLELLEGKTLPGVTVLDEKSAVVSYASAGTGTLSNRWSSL
Procedure, shortened: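 PGK activity was coupled to GAPDH (100nM final), which generates the unstable substrate 1,3-bisphosphoglycerate in-well. Reactions ran 60 minutes at room temperature in 100mM TEA pH 7.6, 5mM MgCl2, 0.01% Tween-20, then Kinase-Glo Plus luminescence was read.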

[7] = target: Ubiquitin carboxyl-terminal hydrolase 1 (Homo sapiens) (UniProt O94782); test: Inhibitors of USP1/UAF1: Pilot qHTS (AID 504865); also: nearly all actives have a fitted effect of over 35% in size; also: potency is read from the fitted curve at half-maximal effect
Chain of Ubiquitin carboxyl-terminal hydrolase 1 (Homo sapiens) (O94782 whole entry, looked up): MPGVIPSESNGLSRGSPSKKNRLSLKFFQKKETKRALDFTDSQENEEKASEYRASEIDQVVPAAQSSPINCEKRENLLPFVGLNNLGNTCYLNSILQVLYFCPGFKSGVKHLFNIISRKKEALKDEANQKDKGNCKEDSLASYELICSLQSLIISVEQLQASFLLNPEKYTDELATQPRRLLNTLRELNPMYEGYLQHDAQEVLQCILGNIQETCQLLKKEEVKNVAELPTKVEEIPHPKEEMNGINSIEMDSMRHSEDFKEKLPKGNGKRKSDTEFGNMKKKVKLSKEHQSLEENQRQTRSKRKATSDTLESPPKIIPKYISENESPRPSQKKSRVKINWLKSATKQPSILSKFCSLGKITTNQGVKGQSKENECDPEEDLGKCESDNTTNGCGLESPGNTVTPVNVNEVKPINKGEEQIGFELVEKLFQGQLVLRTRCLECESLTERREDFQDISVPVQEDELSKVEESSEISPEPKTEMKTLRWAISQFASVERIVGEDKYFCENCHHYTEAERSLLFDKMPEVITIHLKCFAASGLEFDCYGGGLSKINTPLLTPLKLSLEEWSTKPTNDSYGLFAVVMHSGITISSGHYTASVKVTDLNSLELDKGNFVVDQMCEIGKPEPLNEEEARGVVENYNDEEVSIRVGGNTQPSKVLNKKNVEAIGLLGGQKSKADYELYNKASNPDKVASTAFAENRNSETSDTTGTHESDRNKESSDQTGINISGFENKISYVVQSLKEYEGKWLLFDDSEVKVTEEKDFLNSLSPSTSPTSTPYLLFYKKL
Procedure, shortened: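 USP1/UAF1 complex (1nM) preincubated with compound 15 min at room temperature, then Ub-Rho substrate (150nM final) added. Fluorescence read kinetically at 480/540 nm, 6 reads every 60 seconds. Buffer: 50mM HEPES pH 7.8, 0.5mM EDTA, 0.1 mg/ml BSA, 1mM TCEP, 0.01% Tween-20.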

[8] = qHTS for Inhibitors of ATXN expression: Validation of Cytotoxic Assay (AID 588349)
Procedure, shortened: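 HEK293 cells treated with titrated compound for 72 hr at 37 degrees C; viability read as intracellular ATP by CellTiter Glo luminescence.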

[9] = target: phosphoglycerate mutase (Leishmania major) (UniProt Q4Q090); test: qHTS Validation Assay to Find Inhibitors of Phosphoglycerate Mutase (AID 504548); settings: Potency: inhibition qHTS; also: series mostly up to about 58 µM
Chain of phosphoglycerate mutase (Leishmania major) (Q4Q090 1-553): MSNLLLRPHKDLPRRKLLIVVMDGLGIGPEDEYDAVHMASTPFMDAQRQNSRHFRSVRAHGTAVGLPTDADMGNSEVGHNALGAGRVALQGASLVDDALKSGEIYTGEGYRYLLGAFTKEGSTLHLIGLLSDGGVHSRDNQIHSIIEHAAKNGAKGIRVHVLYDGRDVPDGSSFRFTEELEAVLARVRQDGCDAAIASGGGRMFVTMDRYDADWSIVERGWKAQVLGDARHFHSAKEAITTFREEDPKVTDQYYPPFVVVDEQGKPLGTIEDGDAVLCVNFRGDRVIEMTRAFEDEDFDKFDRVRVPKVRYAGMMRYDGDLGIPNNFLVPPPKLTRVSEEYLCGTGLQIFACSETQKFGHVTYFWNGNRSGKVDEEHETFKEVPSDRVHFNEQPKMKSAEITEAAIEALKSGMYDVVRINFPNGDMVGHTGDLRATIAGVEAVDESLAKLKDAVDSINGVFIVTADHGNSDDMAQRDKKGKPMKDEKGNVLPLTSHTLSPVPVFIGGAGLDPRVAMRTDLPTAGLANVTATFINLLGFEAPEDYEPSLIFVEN
Procedure, shortened: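 Lm PGAM 1.25nM final; 100 mM TEA pH 7.6, 5 mM MgCl2, 0.01% Tween-20; 45 min RT; Kinase-GloPlus, 10 min; end-point luminescence. Enzyme-free wells as negative controls.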

[10] = target: DNA dC->dU-editing enzyme APOBEC-3G (Homo sapiens) (UniProt Q9HC16); test: qHTS for inhibitors of Vif-A3G interactions: Validation (AID 588379)
Chain of DNA dC->dU-editing enzyme APOBEC-3G (Homo sapiens) (Q9HC16 whole entry, looked up): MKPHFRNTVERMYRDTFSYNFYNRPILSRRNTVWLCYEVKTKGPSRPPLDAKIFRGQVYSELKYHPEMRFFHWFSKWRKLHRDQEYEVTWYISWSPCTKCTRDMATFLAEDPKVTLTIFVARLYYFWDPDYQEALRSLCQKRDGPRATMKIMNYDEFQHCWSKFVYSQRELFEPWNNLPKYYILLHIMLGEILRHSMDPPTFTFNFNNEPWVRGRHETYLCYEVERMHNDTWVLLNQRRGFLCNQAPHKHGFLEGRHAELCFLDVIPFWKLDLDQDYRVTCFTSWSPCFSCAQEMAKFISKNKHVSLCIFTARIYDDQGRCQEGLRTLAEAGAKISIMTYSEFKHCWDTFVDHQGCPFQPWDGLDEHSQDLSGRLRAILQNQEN
Procedure, shortened: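 HeLa cells stably expressing Vif and A3G-eYFP, 700 cells/well, incubated overnight at 37 deg C, then exposed to compound overnight at 37 deg C. Inhibition of Vif-mediated degradation read as increased yellow fluorescence (Ex 488/Em 500-530) by laser-scanning cytometry.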

[11] = target: Estrogen receptor (Homo sapiens) (UniProt P03372); test: qHTS assay for small molecule agonists of estrogen receptor alpha signaling (AID 588514; calls by dose curve; also: potency is read from the fitted curve at half-maximal effect; nearly all actives have a fitted effect of over 70% in size)
Chain of Estrogen receptor (Homo sapiens) (P03372 whole entry, looked up): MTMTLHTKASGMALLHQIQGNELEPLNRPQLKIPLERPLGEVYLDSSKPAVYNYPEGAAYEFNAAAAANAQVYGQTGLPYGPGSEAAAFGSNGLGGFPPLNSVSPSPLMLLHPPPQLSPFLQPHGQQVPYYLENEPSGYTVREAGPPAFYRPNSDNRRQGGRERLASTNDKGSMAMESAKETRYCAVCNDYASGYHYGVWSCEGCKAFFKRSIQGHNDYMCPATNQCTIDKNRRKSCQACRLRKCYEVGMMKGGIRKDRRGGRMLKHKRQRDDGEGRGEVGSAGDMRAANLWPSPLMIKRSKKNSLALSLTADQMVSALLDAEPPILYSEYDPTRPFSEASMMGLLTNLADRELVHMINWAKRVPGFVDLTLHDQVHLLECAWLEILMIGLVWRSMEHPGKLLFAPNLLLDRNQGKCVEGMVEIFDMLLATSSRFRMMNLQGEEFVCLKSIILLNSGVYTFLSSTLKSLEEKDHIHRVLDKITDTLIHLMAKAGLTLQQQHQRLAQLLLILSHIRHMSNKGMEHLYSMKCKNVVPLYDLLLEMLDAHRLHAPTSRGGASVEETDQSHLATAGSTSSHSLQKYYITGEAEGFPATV
Procedure, shortened: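 ER-alpha-UAS-bla GripTite HEK293 cells, 5000/well in 2% charcoal/dextran-stripped FBS medium, treated with compound titrations 18 h at 37 C. CCF4 beta-lactamase read by fluorescence after 2 h RT; normalised to 20 nM 17-beta-estradiol (100%) and DMSO (0%), Hill fit for EC50 and efficacy.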

[12] = target: Glucocorticoid receptor (Homo sapiens) (UniProt P04150); test: qHTS assay for small molecule antagonists of glucocorticoid receptor signaling (AID 588533; active = well fitted inhibition curve with a large enough effect in the signal ratio, with a control signal flat, not every such curve was filed as active; the % refers to the signal ratio;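 also: cells stimulated with 2 nM dexamethasone as agonist; potency is read from the fitted curve at half-maximal effect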)
Chain of Glucocorticoid receptor (Homo sapiens) (P04150 whole entry, looked up): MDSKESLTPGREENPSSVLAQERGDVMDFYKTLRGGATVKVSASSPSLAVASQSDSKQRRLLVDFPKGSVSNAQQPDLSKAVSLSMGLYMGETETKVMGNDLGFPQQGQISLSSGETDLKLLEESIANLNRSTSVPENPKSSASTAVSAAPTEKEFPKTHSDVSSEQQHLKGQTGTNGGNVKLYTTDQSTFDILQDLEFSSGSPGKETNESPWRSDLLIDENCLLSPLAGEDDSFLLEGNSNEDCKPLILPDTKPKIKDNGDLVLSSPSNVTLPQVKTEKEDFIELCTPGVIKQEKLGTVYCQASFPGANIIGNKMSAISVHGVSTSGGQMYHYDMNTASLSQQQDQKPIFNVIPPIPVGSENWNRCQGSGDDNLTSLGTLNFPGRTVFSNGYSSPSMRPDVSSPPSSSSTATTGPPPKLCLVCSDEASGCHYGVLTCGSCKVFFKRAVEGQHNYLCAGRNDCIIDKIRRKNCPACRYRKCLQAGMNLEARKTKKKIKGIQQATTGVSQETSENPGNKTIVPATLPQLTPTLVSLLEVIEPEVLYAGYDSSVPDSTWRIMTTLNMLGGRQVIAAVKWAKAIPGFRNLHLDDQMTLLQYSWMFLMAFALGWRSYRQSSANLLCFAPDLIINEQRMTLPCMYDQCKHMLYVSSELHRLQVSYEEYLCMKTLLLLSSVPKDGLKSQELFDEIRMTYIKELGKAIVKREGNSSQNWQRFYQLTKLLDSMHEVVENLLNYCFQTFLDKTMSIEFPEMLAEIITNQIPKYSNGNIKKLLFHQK
Procedure, shortened: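 Antagonist-mode qHTS: compound titrations added to GRE-bla HeLa cells, then dexamethasone 2 nM final; 18 h, 37 C. CCF4 FRET fluorescence normalized to dexamethasone and DMSO; IC50 from Hill fit.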

[13] = qHTS for Inhibitors of ATXN expression: Validation (AID 588378); also: nearly all actives have a fitted effect of over 75% in size; also: potency is read from the fitted curve at half-maximal effect
Procedure, shortened: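 Luminescence from an ATXN2-FFLuc reporter in HEK293 cells served as read-out after 24 h compound treatment at 37 degrees C; CellTiter-Fluor fluorescence was recorded first to assess viability.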

[14] = target: Androgen receptor (Homo sapiens) (UniProt P10275); test: qHTS assay for small molecule agonists of androgen receptor signaling (AID 588515; active = well fitted curve in the direction sought with a large enough effect in the signal ratio, with a control signal flat; the % refers to the signal ratio); settings: AR-UAS-bla HEK293, beta-lactamase ratio, agonist 16 h; stronger effect = higher value
Chain of Androgen receptor (Homo sapiens) (P10275 whole entry, looked up): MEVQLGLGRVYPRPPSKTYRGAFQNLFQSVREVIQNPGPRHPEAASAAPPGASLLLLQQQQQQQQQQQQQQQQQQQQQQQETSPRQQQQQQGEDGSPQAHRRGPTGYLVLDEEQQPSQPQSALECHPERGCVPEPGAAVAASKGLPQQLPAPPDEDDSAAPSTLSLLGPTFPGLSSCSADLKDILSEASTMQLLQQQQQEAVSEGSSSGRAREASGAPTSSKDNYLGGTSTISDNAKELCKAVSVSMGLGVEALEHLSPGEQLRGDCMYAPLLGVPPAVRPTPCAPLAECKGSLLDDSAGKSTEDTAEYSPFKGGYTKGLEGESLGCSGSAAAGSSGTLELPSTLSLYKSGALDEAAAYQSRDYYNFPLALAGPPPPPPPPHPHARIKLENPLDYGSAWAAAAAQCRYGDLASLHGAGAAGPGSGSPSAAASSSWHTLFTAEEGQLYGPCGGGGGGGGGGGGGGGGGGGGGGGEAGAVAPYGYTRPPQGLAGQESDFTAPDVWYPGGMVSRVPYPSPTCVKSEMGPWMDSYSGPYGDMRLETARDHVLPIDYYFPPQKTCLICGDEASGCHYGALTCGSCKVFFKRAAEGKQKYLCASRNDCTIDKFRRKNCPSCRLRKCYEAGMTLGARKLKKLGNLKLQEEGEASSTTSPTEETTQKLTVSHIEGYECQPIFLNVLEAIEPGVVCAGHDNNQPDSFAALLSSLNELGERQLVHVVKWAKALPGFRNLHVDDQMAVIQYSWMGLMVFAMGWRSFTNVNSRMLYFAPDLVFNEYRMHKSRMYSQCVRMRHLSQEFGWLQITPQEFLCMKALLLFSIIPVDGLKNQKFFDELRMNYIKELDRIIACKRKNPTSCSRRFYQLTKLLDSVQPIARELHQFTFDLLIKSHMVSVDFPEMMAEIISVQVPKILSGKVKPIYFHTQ
Procedure, shortened: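 EC50 and efficacy came from Hill fits of titrations (up to 92 uM) normalized to 30 nM R1881 as 100% and DMSO as 0%. Compound exposure was 16 h at 37 C on AR-UAS-bla HEK293 cells, with a 405/460/530 nm CCF4 fluorescence read.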

[15] = target: Glucocorticoid receptor (Homo sapiens) (UniProt P04150); test: qHTS assay for small molecule agonists of glucocorticoid receptor signaling (AID 588532; active = well fitted curve in the direction sought with a large enough effect in the signal ratio, with a control signal flat; the % refers to the signal ratio); settings: HeLa MMTV-bla, beta-lactamase ratio, agonist, 18 h; stronger effect = higher value; percent of dexamethasone control, DMSO zero
Procedure, shortened: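 HeLa GRE-bla reporter cells; 18 h compound exposure at 37 C; 2 h CCF4 loading at room temperature; fluorescence at 460 and 530 nm; EC50 by Hill equation.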

SMILES | Potency [1] | viability change [1] | outcome [2] | Potency [3] | Potency [4] | Potency [5] | Potency [6] | Potency [7] | Potency [8] | Potency [9] | Potency [10] | Potency [11] | Potency [12] | Potency [13] | activation [14] | activation [15]
Nn1nnc2ccccc21 | inactive | -0.567% | inactive | inactive | inactive | inactive | inactive | inactive | inactive | – | – | – | – | – | – | –
CCCc1c(-c2ccc(O)cc2)nn(-c2ccc(O)cc2)c1-c1ccc(O)cc1 | inactive | -5.33% | inactive | inactive | inactive | inactive | inactive | inactive | – | inactive | inactive | 0.0112 µM (active) | 28.2 µM (active) | – | – | –
Oc1cc(O)c2c(c1)O[C@H](c1ccc(O)c(O)c1)[C@@H](O)C2 | inactive | 1.23% | inactive | inactive | inactive | inactive | inactive | inactive | inactive | – | inactive | – | – | inactive | – | –
Cc1nc(N=Nc2ccc(C(=O)O)cc2)c(COP(=O)(O)O)c(C=O)c1O | inactive | -9.24% | inactive | inactive | inactive | 26.9 µM (active) | inactive | 22.4 µM (active) | – | – | – | – | – | inactive | – | –
CNc1cc(NS(=O)(=O)c2ccc(N)cc2)nc(NC)n1 | inactive | 6.74% | inactive | inactive | inactive | inactive | inactive | inactive | inactive | – | – | – | – | inactive | – | –
CCCCC[C@H](CC(=O)NO)C(=O)N[C@H](C(=O)N1CCC[C@H]1CO)C(C)C | 16.4 µM (active) | 2.77% | inactive | inactive | inactive | inactive | – | inactive | – | inactive | – | – | – | – | – | –
NC(=O)CC[C@H](N)C(=O)O | inactive | 2.88% | inactive | inactive | inactive | inactive | – | inactive | inactive | inactive | – | – | – | inactive | – | –
CC(N)(Cc1ccc(O)c(O)c1)C(=O)O (configuration not stated) | inactive | -0.588% | inactive | inactive | inactive | inactive | – | inactive | – | – | – | – | – | – | – | –
N[C@H]1CONC1=O | inactive | 1.32% | inactive | inactive | inactive | inactive | inactive | inactive | inactive | – | – | – | – | inactive | – | –
COc1cc(N)c(Cl)cc1C(=O)OCCN1CCCCC1 | inactive | -3.02% | inactive | inactive | inactive | inactive | inactive | inactive | inactive | – | – | – | – | inactive | – | –
CCCn1c(=O)c2[nH]c(-c3ccc(S(=O)(=O)O)cc3)nc2n(CCC)c1=O | inactive | -4.01% | inactive | inactive | inactive | inactive | inactive | – | inactive | inactive | – | – | – | inactive | – | –
NC/C=C\C(=O)O | inactive | -0.476% | inactive | inactive | inactive | inactive | – | inactive | inactive | – | inactive | – | – | – | – | –
O=C(O)c1ccccc1Nc1ccccc1 | inactive | 10.9% | inactive | inactive | inactive | inactive | inactive | inactive | inactive | – | – | – | – | inactive | – | –
CC(C)Cn1c(=O)n(C)c(=O)c2[nH]cnc21 | inactive | 1.08% | inactive | inactive | inactive | inactive | – | inactive | inactive | inactive | – | – | – | inactive | – | –
COC(=O)[C@H](NC(=O)c1cc(-c2ccccc2)nc2ccccc12)c1ccccc1 | inactive | -11.1% | inactive | inactive | inactive | inactive | inactive | inactive | inactive | – | inactive | – | – | inactive | – | –
NC1CCN(O)C1=O (configuration not stated) | inactive | 4.05% | inactive | inactive | inactive | inactive | inactive | – | inactive | – | – | – | – | inactive | – | –
CC(C)(CO)Cc1cc(C(C)(C)C)c(O)c(C(C)(C)C)c1 | inactive | 10.3% | inactive | inactive | inactive | inactive | – | – | – | inactive | inactive | – | – | – | – | –
Cc1ccc([N+](=O)[O-])cc1S(=O)(=O)N(C)C | inactive | 3.59% | inactive | inactive | inactive | inactive | inactive | inactive | inactive | – | – | – | – | inactive | – | –
Cn1c(=O)c2c(nc(/C=C/c3cccc(Cl)c3)n2C)n(C)c1=O | inactive | 3.93% | inactive | inactive | inactive | inactive | inactive | – | inactive | inactive | – | – | – | – | – | –
CC1CCN=C(N)S1 (configuration not stated) | inactive | 9.66% | inactive | inactive | inactive | inactive | inactive | inactive | inactive | – | – | – | – | inactive | – | –
N[C@H](C(=O)O)c1cc(O)cc(O)c1 | inactive | 13.1% | inactive | inactive | inactive | – | inactive | inactive | – | inactive | inactive | – | – | inactive | – | –
Cc1ccc2c(c1)C(N1CCN(C)CC1)=Nc1cccnc1N2 | inactive | 3.55% | inactive | – | inactive | inactive | inactive | inactive | inactive | inactive | – | – | – | inactive | – | –
C=CCN1CCc2c(cc(O)c(O)c2Cl)C(c2ccccc2)C1 (configuration not stated) | inactive | -2.43% | inactive | inactive | – | inactive | inactive | inactive | – | inactive | – | – | – | – | – | –
C[C@H](NC(=O)/C(C#N)=C/c1ccc(O)c(O)c1)c1ccccc1 | inactive | -7.12% | inactive | inactive | – | inactive | inactive | inactive | – | inactive | – | – | – | – | – | –
N#C/C(=C\c1ccc(O)c(O)c1)C(=O)NCCc1ccccc1 | inactive | -10.3% | inactive | inactive | – | – | inactive | inactive | – | inactive | – | – | – | inactive | – | –
CC[C@@H]1Cc2cc(O)ccc2C2=C1c1ccc(O)cc1C[C@H]2CC | inactive | 1.92% | inactive | inactive | – | inactive | inactive | inactive | – | inactive | – | – | – | 15.8 µM (active) | -13.9% (inactive) | -4.83% (inactive)
